Calls of active or inactive are those of the source. Rule for the calls: active = hit-call score of the fitted dose curve at least 0.9, where 1 is the maximum; inactive = score below 0.9.
Biological target: human Protein Kinase D2 (PKD2), PRKD2 (gene 25865) (UniProt Q9BZL6)
Experiment: NVS_ENZ_hPKD2: NovaScreen (NVS) Enzymatic Assay for human Protein Kinase D2 (PKD2)
Experimental: NVS_ENZ_hPKD2 is a biochemical, single-readout assay that uses extracted gene-proteins in a cell-free assay. Measurements were taken 1 hour after chemical dosing in a 384-well plate.NVS_ENZ_hPKD2 is one of one assay component(s) measured or calculated from the NVS_ENZ_hPKD2 assay. It is designed to make measurements of enzyme activity, a form of enzyme reporter, as detected with fluorescence intensity signals by Fluorescence and electrophoretic mobility shift technology.Data from the assay component NVS_ENZ_hPKD2 was analyzed into 1 assay endpoint. This assay endpoint, NVS_ENZ_hPKD2, was analyzed in the positive analysis fitting direction relative to DMSO as the negative control and baseline of activity. Using a type of enzyme reporter, loss-of-signal activity can be used to understand changes in the enzymatic activity as they relate to the gene PRKD2. Furthermore, this assay endpoint can be referred to as a primary readout, because this assay has produced multiple assay endpoints where this one serves a enzymatic activity function. To generalize the intended target to other relatable targets, this assay endpoint is annotated to the kinase intended target family, where the subfamily is serine/threonine kinase. […]

Sequence of human Protein Kinase D2 (PKD2), PRKD2 (gene 25865) (Q9BZL6 whole entry, looked up): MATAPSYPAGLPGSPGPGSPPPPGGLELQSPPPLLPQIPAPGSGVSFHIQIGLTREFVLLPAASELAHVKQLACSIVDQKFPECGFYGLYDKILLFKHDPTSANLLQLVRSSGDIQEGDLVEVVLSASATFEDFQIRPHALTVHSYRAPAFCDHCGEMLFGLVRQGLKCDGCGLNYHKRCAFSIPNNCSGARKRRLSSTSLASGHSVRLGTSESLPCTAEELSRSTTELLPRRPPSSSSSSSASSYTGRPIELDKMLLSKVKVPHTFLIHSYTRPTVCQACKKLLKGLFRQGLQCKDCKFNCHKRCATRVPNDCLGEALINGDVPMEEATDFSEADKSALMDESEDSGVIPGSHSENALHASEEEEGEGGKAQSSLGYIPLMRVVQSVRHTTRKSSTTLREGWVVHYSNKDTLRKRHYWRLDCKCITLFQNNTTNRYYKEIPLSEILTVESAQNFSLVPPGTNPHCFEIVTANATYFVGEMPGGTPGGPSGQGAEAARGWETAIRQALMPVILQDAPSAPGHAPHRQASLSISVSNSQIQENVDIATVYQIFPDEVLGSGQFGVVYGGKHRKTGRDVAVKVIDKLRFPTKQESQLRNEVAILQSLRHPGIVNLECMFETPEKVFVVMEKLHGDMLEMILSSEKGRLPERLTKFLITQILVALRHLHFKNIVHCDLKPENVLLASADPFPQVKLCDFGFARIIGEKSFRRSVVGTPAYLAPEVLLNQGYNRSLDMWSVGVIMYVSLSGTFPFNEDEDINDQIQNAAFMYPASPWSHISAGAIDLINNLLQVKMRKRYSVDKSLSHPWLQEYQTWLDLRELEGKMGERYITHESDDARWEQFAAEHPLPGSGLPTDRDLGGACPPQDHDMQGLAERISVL

SMILES | outcome
Oc1ccc(C(c2ccc(O)cc2)C(Cl)(Cl)Cl)cc1 | inactive
N#CSCSc1nc2ccccc2s1 | inactive

Source: PubChem BioAssay AID2283197 (EPA ToxCast)
